Only a selection was taken, and hits are over-represented in it overall.
CD40 NFkB inh = CD40 pathway inhibition in BL2 cells. BL2 NF-kB luciferase reporter, CD40L-induced, 4 h. inhibition, % at 10 µM. 83,000 compounds, 0.94% hits. AID 1053188;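 active means mean inhibition of at least 50% with a set share of replicates also reaching that level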;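 further: 0% = neutral control wells and 100% = IKK inhibitor VII at 50 µM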
* marks the source's active call; other numbers are inactive results; [ ] = another dose, or the depositor's remark.

SMILES	CD40 NFkB inh
CC(=O)c1cc(-c2ccccc2)n(CC(=O)NCc2cccs2)c1C	53.7*
COc1cccc(-c2cn(CC[C@H]3CC[C@@H](NC(=O)CC4CC4)[C@@H](CO)O3)nn2)c1	-0.8
COc1ccc2oc(-c3ccncc3)cc(=O)c2c1	-48.8
O=C(c1cnccn1)N1CC(=O)N2[C@H](CO)[C@@H](c3ccc(/C=C/c4ccccc4)cc3)[C@@H]2C1	-20.6[25 µM]
CN1c2ccc(-c3cccc(F)c3)cc2[C@H]2[C@H](CCN2C(=O)C2CCC2)[C@H]1CO	37.7[25 µM]
CCC(=O)N1CC[C@@H]2[C@@H](CO)Nc3ccc(C#Cc4ccccc4F)cc3[C@@H]21	-7.0[25 µM]
Cn1cnc([N+](=O)[O-])c1Sc1ccncn1	4.7
O=C(C[C@@H]1CC[C@@H]2[C@H](COC[C@@H](O)CN2S(=O)(=O)c2ccc(Cl)cc2)O1)NCCN1CCCCC1	1.2
C[C@@H]1CCCCO[C@H](CN(C)CC2CCCCC2)[C@H](C)CN([C@@H](C)CO)C(=O)c2cc(NC(=O)Nc3ccc(C(F)(F)F)cc3)ccc2O1	55.0*[25 µM]
CCOC(=O)COc1ccc2nsnc2c1Cl	9.2
O=C(O)CCC/C=C/CC1COC(C(F)(F)F)OC1c1ccccc1O (configuration not stated)	-5.4[25 µM]
O=C(C1CCOCC1)N1CC(=O)N2[C@H](C1)[C@H](c1ccc(/C=C/c3ccccc3)cc1)[C@@H]2CO	0.0[25 µM]
CN1c2ccc(-c3cccc(F)c3)cc2[C@H]2[C@H](CCN2C(=O)C2CC2)[C@@H]1CO	-43.6
CCS(=O)(=O)c1c([N+](=O)[O-])ncn1C	95.3*
Cc1nc(-c2ccc(F)cc2)c(CC(=O)N(C)CC(=O)Nc2ccccc2Cl)s1	53.0*
O=C(Cn1cnnn1)NCCc1ccc(Cl)cc1Cl	8.1
CC1(C)CC(Nc2ccc(Nc3ccccc3)cc2)CC(C)(C)N1	100.1*
CC(C)Sc1nc2c(c(=O)n(C)c(=O)n2C)n1C	10.6
C[C@@H]1CN([C@H](C)CO)C(=O)c2ccccc2-c2ccccc2CO[C@@H]1CN(C)Cc1ccccc1	10.6
COc1ccccc1C#Cc1ccc2c(c1)[C@H]1[C@H](CCN1S(=O)(=O)c1cccc(C)c1)[C@@H](CO)N2	-4.2[25 µM]
CC[C@H]1C/C=C\C[C@H](CC)NC(=O)[C@@H](C)CC(=O)N1	6.1[25 µM]
COc1ccc(C(=O)NCC(=O)NCCc2c[nH]c3ccccc23)cc1OC	16.8
COCC(=O)N1[C@H](CO)[C@@H](c2ccc(C3=CCCCC3)cc2)[C@@H]1C#N	-16.5
CC(=O)NCCc1ccc(C(=O)COC(=O)c2cccn2C)cc1	38.7
N#C[C@@H]1[C@H](c2ccccc2-c2cccc(F)c2)[C@@H](CO)N1C(=O)NC1CCCCC1	15.4[25 µM]
SMILES	CD40 NFkB inh
CC(=O)Nc1ccc2c(c1)C(=O)N(C)C[C@@H](C)[C@@H](CN(C)S(C)(=O)=O)O2	-5.6
CC(=O)Nc1ccc2oc(-c3ccccc3)nc2c1	-1.8
CCS(=O)(=O)N(C)[C@H]1c2cc(C#N)ccc2OC(C)(C)[C@@H]1O	1.5[25 µM]
CC(=O)NCCc1ccc(C(=O)COC(=O)C2CCCCC2)cc1	54.2*
CCCNC(=O)N1[C@H](CO)[C@@H](c2ccc(C3=CCCCC3)cc2)[C@@H]1C#N	1.1[25 µM]
CC(C)[C@H](C)NC(=O)N(C)C[C@H]1OCc2ccccc2-c2c(n(C)c3ccccc23)C(=O)N([C@@H](C)CO)C[C@H]1C	1.7
O=C(Nc1ccccn1)c1ccc2c(c1)OCCO2	-1.9
O=C(CN1C(=O)c2ccccc2S1(=O)=O)Nc1ncc(Cl)cc1Cl	56.3*
O=C(CNC(=O)c1ccc(Br)cc1)N/N=C/c1ccc[nH]1	6.4
COC(=O)[C@H]1[C@H](CO)[C@H]2Cn3c(cccc3=O)[C@H]2N1C(=O)C1CCCC1	-2.3
CNC[C@H]1Oc2c(NS(C)(=O)=O)cccc2C(=O)N(C)C[C@H]1C	-1.1
C/C=C/c1ccc([C@H]2[C@@H](CN(C)C(=O)C3CC3)N(C(=O)CC)[C@H]2CO)cc1	20.7
Cc1cnc(NC(=O)c2ccc(OCC3CCCO3)cc2)s1 (configuration not stated)	80.4*
OC(CCN1CCCCC1)c1ccc(-c2ccccc2)cc1 (configuration not stated)	57.5*
CC1Cc2ccccc2N1C(=O)c1cnc2n(c1=O)CCS2 (configuration not stated)	0.6
CC1CN(Cc2ccccc2)C(=O)N(c2ccccc2)C1=O (configuration not stated)	-3.0
O=S(=O)(c1cccc(Cl)c1)N1[C@@H]2CNC[C@H]1C2c1ccc(-c2cccnc2)cc1 (some centres not stated)	3.3[25 µM]
COC(=O)c1cccc(NC(=O)/C=C/c2cccc([N+](=O)[O-])c2)c1	-30.0
C[C@H]1CN([C@@H](C)CO)C(=O)c2c(c3ccccc3n2C)-c2ccccc2CO[C@@H]1CN(C)S(=O)(=O)c1ccccc1	26.0
COc1ccc2c3c(n(C)c2c1)[C@@H](CO)N(C(=O)CN(C)C)CC31CCN(Cc2cncnc2)CC1	25.2[25 µM]
Cc1ccc(S(=O)(=O)c2c(C)cc(C)nc2N2CCCCC2)cc1	12.8
CCCN1C[C@@H](C)[C@H](OC)CN(C)C(=O)c2cc(NC(=O)Nc3cccc(OC)c3)ccc2OC[C@@H]1C	5.7
CC(=O)Nc1cccc2c1O[C@@H](CN(C)C)[C@H](C)CN(C)C2=O	11.0
Cc1ccc(S(=O)(=O)NCC(=O)OCc2cc(=O)oc3cc(C)ccc23)cc1	-6.1
CC(=O)Nc1cccc2c1O[C@@H](CN(C)C)[C@@H](C)CN(C)C2=O	4.2
SMILES	CD40 NFkB inh
COC(=O)/C=C/S(=O)(=O)c1ccc(NC(C)=O)cc1	106.5*
CS(=O)(=O)c1ccc(C(=O)OCC(=O)NC(=O)C2CCCCC2)cc1[N+](=O)[O-]	84.8*
COCC#Cc1ccc([C@H]2[C@H](CO)N3C(=O)CN(C(=O)C4CCCCC4)C[C@@H]23)cc1	1.2[25 µM]
CO[C@@H]1CC[C@@H]2CCOc3c(C#N)cccc3C(=O)N(C)C[C@@H](c3ccccc3)CC(=O)N(C)C[C@@H]1O2	-2.9[25 µM]
C[C@@H]1CN([C@H](C)CO)C(=O)Cc2cc(NC(=O)Nc3ccc(C(F)(F)F)cc3)ccc2O[C@@H]1CN(C)CC1CCCCC1	32.1
CC(C)NC(=O)N(C)C[C@H]1Oc2c(cccc2[N+](=O)[O-])C(=O)N(C)C[C@@H]1C	8.2
C[C@H](CO)N1C[C@H](C)[C@@H](CN(C)CC2CC2)OCc2ccccc2-c2c(n(C)c3ccccc23)C1=O	0.0
CN(C)c1ccc(C=C2C=C(c3ccccc3)OC2=O)cc1	-1.2
COc1ccc2c3c([nH]c2c1)[C@H](CO)N(Cc1ccccc1)CC31CN(C(=O)Nc2cccc(F)c2)C1	11.7[25 µM]
CCOC(=O)c1ccc(NS(C)(=O)=O)cc1	-3.4
Cc1ccc2oc(-c3cccc(NC(=O)C4CCCO4)c3)nc2c1 (configuration not stated)	-26.6
CNc1ccc(C(=O)OCC(=O)NC(=O)NC2CCCCC2)cc1[N+](=O)[O-]	2.5
Cc1cc(C)nc(NC(N)=NCCc2ccccc2)n1	15.5
Cc1ccc(C=C2C=C(c3ccccc3)OC2=O)cc1	-33.1
COc1cccc(NC(=O)N[C@H]2C=C[C@H](CC(=O)NCc3ccncn3)O[C@@H]2CO)c1	-0.5[25 µM]
N#C[C@H]1N[C@H](CO)[C@H]1c1ccc(C#Cc2ccc(F)cc2)cc1	3.9[25 µM]
C[C@]12CCC(=O)C=C1CC[C@@H]1[C@@H]2[C@@H](O)C[C@@]2(C)[C@H]1CC[C@]2(O)C(=O)COC(=O)CCC(=O)O	24.4
C[C@H]1CN(C)C(=O)c2cc(N)ccc2O[C@H]1CN(C)S(C)(=O)=O	0.1
O=C(O)[C@@H]1[C@@H](CO)[C@@H]2Cn3c(ccc(-c4ccc(F)cc4)c3=O)[C@@H]2N1C(=O)Nc1ccccc1	0.3[25 µM]
NC(=S)NN=Cc1c[nH]c2nccnc12	66.7*
O=C(Nc1ccccn1)c1ccc(-c2ccccc2)cc1	112.9*
COc1ccc(C(=O)/C=C/C(=O)N(CC(=O)NC2CCCCC2)Cc2ccccc2OC)c(O)c1	1.6
